The record followed here is PubChem BioAssay.

Active and inactive are the calls of the source.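 The calls were made as follows, unless noted: active = fluorescence slope after compound addition differing from the mean of all screened samples at 99.7% confidence, in either direction; inactive = the rest.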

The nature of assay [1]: inhibitors of TNFa-induced NFkB p65 translocation, primary screen, imaging, HUVEC, MLSMR starter and 10KST1 sets (AID 438;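 active = inhibition above 20% together with a positive visual image hit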;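 also: compound added about 3h40 before a 20 min TNFalpha stimulation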;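 as to inhibition: signal is the nuclear over cytoplasmic p65 intensity ratio per well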). The settings on record: HUVEC TNFa-induced p65 nuclear translocation; cell count: measured here: nuclei count (cytotoxicity indicator), at 2.08 µM; inhibition: at 2 µM, stronger effect = higher value, 0% TNFa-plus-vehicle, 100% no-TNFa wells.
Assay [2] is described as follows: reduction of polyQ htt aggregates in cells – imaging, exon1htt(103Q)mCFP cells, high-content imaging, primary screen (AID 483;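 active = visual image review flags a hit and inhibition of aggregation exceeds 20%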;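 also: compound exposure lasted 3 days before fixation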;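 as to nuclei count: percent of the per-plate median nuclei count of sample wells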). Conditions: exon1htt(103Q)mCFP cell line, aggregate imaging, at 2 µM; inhibition of aggregation: stronger effect = higher value; nuclei count: measured here: cell count, toxicity.
A short description of assay [3]: endothelial E-selectin expression blockers – imaging, HUVEC, immunofluorescence, MLSMR starter and 10KST1 sets, primary screen (AID 487;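 active = visually confirmed hit in the image check and inhibition above 20%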;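 as to inhibition: signal is fraction of cell area covered by stained E-selectin grains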;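 as to nuclei count: 100% = median nuclei count of all wells on the same plate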). Conditions: HUVEC TNFalpha-induced E-selectin immunofluorescence imaging, at 2 µM; inhibition: stronger effect = higher value; nuclei count: measured here: cell number, toxicity.
For assay [4], the target named is Voltage-gated potassium channel subunit beta-2 (Rattus norvegicus) (UniProt P62483). The assay is described as follows: inhibitors of rat Kvbeta2 reductase activity – biochemical, NADPH fluorescence, primary screen (AID 622;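 active = fluorescence slope higher than the sample average by over 3 SD, cut at about -0.22 in these data, passing the limit was not always enough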;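 also: slope of raw intensity against log time taken from 70 to 1610 s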). Conditions: recombinant KvBeta, 4-cyanobenzaldehyde reduction, at 10 µM, stronger effect = higher value.
For assay [5] the target is unchanged. In words: enhancers of rat Kvbeta2 NADPH turnover – biochemical, NADPH fluorescence, primary screen (AID 623;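 active = NADPH fluorescence slope more negative than the mean of all samples by about 3 SD, 99.7% confidence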;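 also: fluorescence intensity change per second fitted from 20 to 320 s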). The settings on record: Recombinant KvBeta, NADPH fluorescence decrease slope, 10 min; at 10 µM; stronger effect = lower value.
For assay [6], the target named is Alpha-2C adrenergic receptor (Homo sapiens) (UniProt P18825). In words: compounds altering alpha2C-coupled GIRK flux – cell-based, HEK293 alpha2C/GIRK1/2, thallium flux, primary screen (AID 624).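 Also: slope of fluorescence ratio to pre-addition baseline per second over 15 to 24 s.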 The settings on record: thallium flux BTC fluorescence, at 10 µM, actives lie on both sides.
A short description of assay [7]: blockers of RIG-like receptor reporter activation – cell-based, Sendai virus stimulus, luciferase, 10K MLSCN set, TLR/RLR signaling modifier project, primary screen (AID 602276;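 active = inhibition at or above 50% at 10 µM; inactive = inhibition below 50%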;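 also: firefly luciferase from ISG56 promoter only with Renilla not read in this screen; 0% = Sendai virus plus DMSO and 100% = medium plus DMSO without virus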). Conditions: HEK293 RL24 IRF3 luciferase reporter, at 10 µM, stronger effect = higher value. (In general: Reporter assays use an easily measured gene product as a stand-in for the process of interest.)

The nature of assay [8]: TLR3 IRF3 reporter activation blockers – cell-based, poly I:C stimulus, luciferase, 10K MLSCN set, primary screen (AID 602277;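 active = inhibition of the reporter signal at or above 50%; inactive = inhibition below 50%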). Conditions: HEK293-TLR3 RL24 IRF3 luciferase reporter, at 10 µM, stronger effect = higher value.

Chain of Voltage-gated potassium channel subunit beta-2 (Rattus norvegicus) (P62483 whole entry, looked up): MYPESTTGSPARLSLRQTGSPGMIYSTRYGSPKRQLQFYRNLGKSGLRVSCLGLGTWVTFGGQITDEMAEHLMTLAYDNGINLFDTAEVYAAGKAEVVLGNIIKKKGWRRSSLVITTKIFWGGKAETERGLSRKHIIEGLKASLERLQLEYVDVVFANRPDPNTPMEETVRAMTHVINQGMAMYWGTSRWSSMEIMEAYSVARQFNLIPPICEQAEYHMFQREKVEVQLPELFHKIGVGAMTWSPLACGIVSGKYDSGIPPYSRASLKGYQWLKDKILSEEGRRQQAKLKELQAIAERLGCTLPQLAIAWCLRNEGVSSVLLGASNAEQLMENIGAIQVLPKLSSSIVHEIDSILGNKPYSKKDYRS
Chain of Alpha-2C adrenergic receptor (Homo sapiens) (P18825 whole entry, looked up): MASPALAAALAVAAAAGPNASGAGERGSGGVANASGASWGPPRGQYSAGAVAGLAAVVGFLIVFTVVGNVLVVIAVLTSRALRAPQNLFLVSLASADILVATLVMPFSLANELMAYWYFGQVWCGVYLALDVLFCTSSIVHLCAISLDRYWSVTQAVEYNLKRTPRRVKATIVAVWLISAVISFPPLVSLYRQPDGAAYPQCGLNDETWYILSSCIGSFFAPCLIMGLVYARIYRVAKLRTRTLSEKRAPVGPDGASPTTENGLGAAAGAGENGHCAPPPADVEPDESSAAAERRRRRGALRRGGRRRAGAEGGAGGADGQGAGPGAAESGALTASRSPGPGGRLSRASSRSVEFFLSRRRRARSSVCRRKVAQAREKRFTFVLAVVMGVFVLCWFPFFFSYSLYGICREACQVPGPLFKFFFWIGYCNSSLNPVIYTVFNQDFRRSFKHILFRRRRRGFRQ

By inhibition is commonly meant the relative decrease from the control value, in per cent. For `CCOC(=O)N1CCN(C(=O)CSCC(=O)Nc2nc(-c3ccc(OC)cc3)cs2)CC1`, the cell count in assay [1] was found to be 450. Further, the inhibition in assay [1] is 2.7% (inactive); in assay [3], 41.9% (inactive); in assay [7] it was -14.1% (inactive); in assay [8], -24.6% (inactive). The inhibition of aggregation in assay [2] was -44% (inactive). Also, the nuclei count in assay [2] was found to be 54%; in assay [3], 91.3%. In addition, in assay [4], the fluorescence slope is -0.425 (inactive). Also, the NADPH fluorescence slope in assay [5] is -8.7e-05 (inactive). In assay [6], the slope is 0.00636 (inactive).

Turning to `Cc1c(C(=O)NCCC2=CCCCC2)oc2ccc(S(=O)(=O)N3CCC4(CC3)OCCO4)cc12`, the cell count in assay [1] turned out to be 643. For the same compound, the inhibition in assay [1] is 10.9% (inactive); in assay [3], -42.7% (inactive); in assay [7], 16.2% (inactive); in assay [8], 29.4% (inactive). Besides, in assay [2], the inhibition of aggregation is -35% (inactive). The nuclei count in assay [2] is 113%; in assay [3] it was 106%. Besides, the fluorescence slope in assay [4] was -0.413 (inactive). The NADPH fluorescence slope in assay [5] is -5.5e-05 (inactive). In assay [6], the slope is 0.00783 (inactive).

For `O=C(C1CCN(C2CC(=O)N(c3ccc(F)cc3)C2=O)CC1)N1CCOCC1` (centres undefined), the cell count in assay [1] came to 326. Moreover, the inhibition was 6.1% (inactive) in assay [1], 12.7% (inactive) in assay [3], 7.33% (inactive) in assay [7] and 13% (inactive) in assay [8]. Moreover, the inhibition of aggregation in assay [2] was 19.1% (inactive). For the same compound, the nuclei count in assay [2] was found to be 79.5%; in assay [3] it was 75.9%. In addition, the fluorescence slope in assay [4] is -0.512 (inactive). In addition, in assay [5], the NADPH fluorescence slope was -2.5e-05 (inactive). Further, in assay [6], the slope is 0.00647 (inactive).

For the compound `CCOC(=O)N1CCN(CC(=O)c2c(C)[nH]c3ccccc23)CC1`, the cell count in assay [1] is 349. In addition, the inhibition is 10.5% (inactive) in assay [1], -113% (inactive) in assay [3], 0.348% (inactive) in assay [7] and 6.29% (inactive) in assay [8]. In addition, the inhibition of aggregation in assay [2] was -5.3% (inactive). Also, the figures for the nuclei count in assay [2] and in assay [3] were 92.4% and 143%, respectively. The fluorescence slope in assay [4] is -0.491 (inactive). In addition, the NADPH fluorescence slope in assay [5] was -6.3e-05 (inactive). Moreover, the slope in assay [6] is 0.00584 (inactive).

Turning to `CCOC(=O)N1CCN(Cc2nc3c(c(=O)n(C)c(=O)n3C)n2Cc2ccccc2)CC1`, the cell count in assay [1] was 598. The inhibition in assay [1] is 2.9% (inactive); in assay [3], 0.1% (inactive); in assay [7], 9% (inactive); in assay [8], 14.8% (inactive). Also, the inhibition of aggregation in assay [2] was -8.1% (inactive). Further, the nuclei count in assay [2] is 120%; in assay [3] it was 115%. Besides, in assay [4], the fluorescence slope was -0.538 (inactive). Besides, the NADPH fluorescence slope in assay [5] was -3.9e-05 (inactive). Moreover, the slope in assay [6] is 0.00607 (inactive).

With `CCOc1ccc(OCc2cccc(C(=O)N3CCOCC3)c2)cc1`, the cell count in assay [1] stood at 383. The inhibition is 3.1% (inactive) in assay [1], -148% (inactive) in assay [3], -39.6% (inactive) in assay [7] and -97.2% (inactive) in assay [8]. The inhibition of aggregation in assay [2] is -7.6% (inactive). Besides, the nuclei count was determined as 101% in assay [2] and 117% in assay [3]. For the same compound, in assay [4], the fluorescence slope was -0.407 (inactive). The NADPH fluorescence slope in assay [5] was -6.4e-05 (inactive). Moreover, the slope in assay [6] was 0.00492 (inactive).

In the case of `Nc1nc(-c2ccc(Br)s2)c(Br)s1`, the cell count in assay [1] turned out to be 579. Moreover, the inhibition in assay [1] is -10.7% (inactive); in assay [3], 18.6% (inactive); in assay [7], 1.12% (inactive); in assay [8], 2.3% (inactive). Moreover, the inhibition of aggregation in assay [2] is 5.7% (inactive). The nuclei count was found to be 102% in assay [2] and 98% in assay [3]. Moreover, the fluorescence slope in assay [4] was -0.507 (inactive). The NADPH fluorescence slope in assay [5] was 2.9e-05 (inactive). In assay [6], the slope was 0.00465 (inactive).

In the case of `COc1ccccc1-c1nnc(NC(=O)c2ccc(S(=O)(=O)N(C)Cc3ccccc3)cc2)o1`, in assay [1], the cell count is 391. For the same compound, the inhibition is 6.1% (inactive) in assay [1], -6.7% (inactive) in assay [3], 14.7% (inactive) in assay [7] and 25.7% (inactive) in assay [8]. In addition, the inhibition of aggregation in assay [2] was 9.9% (inactive). Further, the nuclei count in assay [2] worked out at 92.8%; in assay [3], 99.4%. In addition, the fluorescence slope in assay [4] was -0.478 (inactive). Besides, in assay [5], the NADPH fluorescence slope was -1.3e-05 (inactive). Besides, the slope in assay [6] was 0.00777 (inactive).

Turning to `O=C(O)c1ccccc1S(=O)(=O)NCC(O)COc1ccc(Br)cc1` (centres undefined), the cell count in assay [1] is 435. In addition, the inhibition in assay [1] was 3.5% (inactive); in assay [3] it was 31.4% (inactive); in assay [7], 10.6% (inactive); in assay [8], 14.4% (inactive). Also, the inhibition of aggregation in assay [2] is -17% (inactive). The nuclei count was 106% in assay [2] and 81.4% in assay [3]. The fluorescence slope in assay [4] was -0.39 (inactive). Moreover, in assay [5], the NADPH fluorescence slope is 2.1e-05 (inactive). Besides, the slope in assay [6] was 0.00443 (inactive).

With `CCOc1nc(OCC)nc(N2CCC(C)CC2)n1`, in assay [1], the cell count came to 499. For the same compound, the inhibition in assay [1] was 9.1% (inactive); in assay [3] it was -118% (inactive); in assay [7], 16.6% (inactive); in assay [8], 20.5% (inactive). In addition, the inhibition of aggregation in assay [2] is 5.9% (inactive). In addition, the nuclei count was found to be 106% in assay [2] and 138% in assay [3]. In addition, in assay [4], the fluorescence slope is -0.242 (inactive). In addition, the NADPH fluorescence slope in assay [5] is -3.2e-05 (inactive). In assay [6], the slope is 0.005 (inactive).

`CCSc1nnc2c(n1)OC=Nc1ccc(Br)cc1-2`: the cell count in assay [1] was found to be 262. Besides, the inhibition in assay [1] is -12.8% (inactive); in assay [3] it was -24.2% (inactive); in assay [7] it was 15.5% (inactive); in assay [8], 20.5% (inactive). In addition, in assay [2], the inhibition of aggregation is 20.4% (inactive). The nuclei count in assay [2] came out at 62.3%; in assay [3], 84.5%. Besides, in assay [4], the fluorescence slope is -0.38 (inactive). In addition, in assay [5], the NADPH fluorescence slope was -3.3e-05 (inactive). The slope in assay [6] was 0.00298 (inactive).

For the compound `O=C(CCS(=O)(=O)c1cccc2nsnc12)NCc1ccccc1`, the cell count in assay [1] was 718. The inhibition was 3.1% (inactive) in assay [1], -24.5% (inactive) in assay [3], -2.94% (inactive) in assay [7] and 5.74% (inactive) in assay [8]. Besides, the inhibition of aggregation in assay [2] was -14.8% (inactive). For the same compound, the nuclei count in assay [2] amounted to 93.6%; in assay [3], 114%. The fluorescence slope in assay [4] was -0.567 (inactive). Moreover, the NADPH fluorescence slope in assay [5] was 3.6e-05 (inactive). The slope in assay [6] was 0.00505 (inactive).

`O=c1[nH]c(NCc2ccco2)nnc1Cc1ccccc1Cl`: the cell count in assay [1] turned out to be 643. Besides, the inhibition in assay [1] is 1.8% (inactive); in assay [3], -18.6% (inactive); in assay [7], 6.89% (inactive); in assay [8], 40.7% (inactive). In addition, in assay [2], the inhibition of aggregation is -15.1% (inactive). The values for the nuclei count in assay [2] and in assay [3] were 111% and 124%, respectively. The fluorescence slope in assay [4] was -0.515 (inactive). In addition, the NADPH fluorescence slope in assay [5] is -0.000182 (inactive). Besides, the slope in assay [6] is 0.0051 (inactive).

`COc1ccc(OCC(=O)Nc2cccc3ncccc23)cc1`: in assay [1], the cell count is 629. Besides, the inhibition in assay [1] was -16.2% (inactive); in assay [3], 23.2% (inactive); in assay [7] it was 1.02% (inactive); in assay [8], -8.12% (inactive). Also, the inhibition of aggregation in assay [2] is 31.6% (inactive). The nuclei count worked out at 84.8% in assay [2] and 95.6% in assay [3]. The fluorescence slope in assay [4] is -0.622 (inactive). The NADPH fluorescence slope in assay [5] is -5.4e-05 (inactive). The slope in assay [6] was 0.00436 (inactive).
